According to PubChem BioAssay AID2685 (National Center for Advancing Translational Sciences (NCATS), 2010):
Where “and” joins values, the source holds several entries; their conditions need not be identical. Equal values may be shown once. Hit rate of the full screen: of about 320,000 compounds, about 2,100 (0.66%) were called active. Not shown: some 53% with an inconclusive outcome. The sample holds actives, similar compounds and a random draw of the others, so the mix is not that of the screen. Calls come from the whole dose curve; as a rule, active = well fitted inhibition curve with a large enough effect in the signal ratio, with a control signal flat (not every such curve was filed as active); inconclusive = small, poorly fitted or top-dose-only effect, or effect the other way, or a change in a side signal; inactive = flat fitted curve, though single readings scatter; the % refers to the signal ratio.

experiment: qHTS Assay for Lipid Storage Modulators in Drosophila S3 Cells; conditions: BODIPY lipid droplet fluorescence, 18-24 h, cells fed with added oleic acid; cell number change: measured here: cell count max response; series mostly up to 46.1 µM;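 for cell number change: cells counted by Cell Tracker Red CMTPX staining in the red channel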; for lipid storage change, negative = inhibition: % is set by controls: 0 for no effect and ±100 for the full control effect
Procedure, shortened: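 Drosophila S3 cells loaded with oleic acid (400 uM, as added) and compounds at several concentrations; lipid droplets imaged by 488-nm laser-scanning cytometry, 500–530 nm intensity and object ratio to cell channel. Percent activity normalized to 20 uM Triacsin C.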
Potency is the fitted concentration of half-maximal effect.

SMILES	Potency	cell number change	lipid storage change, negative = inhibition
COc1ccc(OC)c2[nH]c(=O)c(CCNC(=O)c3ccc(S(=O)(=O)N4CCCC4)cc3)cc12	inactive	1.32%	–
COc1ccc(S(=O)(=O)Nc2ccc(NC(C)=O)cc2)cc1	inactive	29.3%	–
CCOC(=O)Cn1nnc(-c2ccc(OCC(C)C)cc2)n1	inactive	-1.1%	–
O=C1C2C3c4ccccc4C(c4ccccc43)C2C(=O)N1/N=C/c1cccc(O)c1 (stereo not given)	inactive	9.29%	–
Cc1cc(OCC(O)CNC(C)(C)C)ccc1Cl (stereo not given)	inactive	3.23%	–
COC(=O)c1ccc(-c2nc(O)c(C)s2)cc1	inactive	–	–
O=C(C1CCN(S(=O)(=O)N2CCOCC2)CC1)N1CCN(Cc2ccc3c(c2)OCO3)CC1	inactive	-10.4%	–
C=CCNc1nc(C(=O)OCC(=O)c2ccccc2)cs1	inactive	16.2%	–
COc1cc(C(=O)NC(c2ccccc2)c2ccccc2)cc(Cl)c1OC	inactive	14.2%	–
Cc1cc(C(=O)N/N=C/c2cccn2C)no1	inactive	6.61%	–
CCOc1ccc(CCNC(=O)c2nnn(CC(=O)Nc3c(C)cc(C)cc3C)c2N)cc1OCC	inactive	23.4%	–
CCOC(=O)c1cc(-c2ccccc2)n(Cc2cc(CC)no2)n1	18.4 µM (active)	-3.23%	–
CN1CCN(C(=O)c2ccc(Oc3ccc([N+](=O)[O-])cc3)cc2)CC1	inactive	–	–
CCOc1ccc(CCNC(=O)Cn2cccc2C(=O)c2ccccc2)cc1OCC	16.4 µM (active)	-22.9%	–
Cc1cc(Cl)c(Cl)cc1S(=O)(=O)NCCCn1ccnc1	6.51 µM (active)	-5.8%	–
CCc1cccc(NC(=S)N(CCN(C)C)C(C)c2ccncc2)c1 (stereo not given)	inactive	-2.18%	–
O=C1NC2(CCCCCC2)C(=O)N1Cc1ccc(Br)cc1	inactive	-22.7%	–
COc1ccc(OC)c(/C=C/C(=O)NCCc2nc3ccccc3[nH]2)c1	inactive	-6.41%	–
COc1ccc2nc(N3C(=O)/C(=C/c4ccc(Cl)cc4)NC3=S)sc2c1	inactive	28.8%	–
Cc1c(OCC(=O)NCC(O)c2ccccc2)ccc2c(-c3ccccc3)cc(=O)oc12 (stereo not given)	16.4 µM (active)	-9.69%	–
CC(=O)Nc1ccc(S(=O)(=O)NC2=C(N3CCN(c4ccc(F)cc4)CC3)C(=O)c3ccccc3C2=O)cc1	inactive	3.49%	–
CCCCn1c(SCC(=O)NCc2ccco2)nnc1-c1ccco1	inactive	-17%	–
Cc1onc(C(=O)N2CCN(C(c3ccccc3)c3ccccc3)CC2)c1[N+](=O)[O-]	inactive	3.65%	–
Cc1ccc(S(=O)(=O)Nc2nc3ccccc3nc2NCc2ccc3c(c2)OCO3)cc1C	inactive	-0.718%	–

SMILES	Potency	cell number change	lipid storage change, negative = inhibition
Cc1ccccc1CS(=O)(=O)CCC(=O)NCc1ccccn1	inactive	-19.8%	–
Cc1ccccc1NC(=O)c1cccc(C(=O)Nc2ccccc2C)n1	8.2 µM (active)	-25.7%	–
O=C(O)c1cc(-c2ccccc2Cl)n(-c2ccccc2)n1	inactive	19.7%	–
CCOc1ccc(NC(=O)CN(C)C(=O)COc2cccc3c2OC(C)(C)C3)cc1OCC	inactive	-24.3%	–
COCCN(C(=O)CSc1nc2ccc(C)cc2[nH]1)c1c(N)n(Cc2ccccc2)c(=O)[nH]c1=O	inactive	-11.3%	–
Cc1ccc(C(=O)Nc2ncc([N+](=O)[O-])s2)cc1	23.1 µM (active)	-15.4%	–
COc1ccc(NC(=O)c2oc3ccccc3c2C)cn1	inactive	13.5%	–
CNC(=O)NC(=O)COc1ccc2oc3c(c2c1)CCCC3	0.58 µM (active)	18.9%	–
CCOc1ccc2nc(CN3CCN(Cc4ccsc4)C(CCO)C3)ccc2c1 (stereo not given)	inactive	3.37%	–
Cc1nn(CCC(=O)N2CCN(S(=O)(=O)c3ccccc3)CC2)c(C)c1C	inactive	24.4%	–
CC1Cc2ccccc2N1C(=O)COC(=O)C1=COCCO1 (stereo not given)	inactive	-1.1%	–
O=S(=O)(c1ccccc1)c1nnn2c1nc(NC1CCN(Cc3ccccc3)CC1)c1cc(Cl)ccc12	18.4 µM (active)	-5.44%	–
Cc1ccc(-c2csc3ncnc(N4CCN(c5ccccc5O)CC4)c23)cc1	inactive	7.78%	–
O=C(NC(Cc1ccccc1)C(=O)O)/C(=C/c1ccco1)NC(=O)c1cccc(Br)c1 (stereo not given)	inactive	-18%	–
Cc1ccc(C(=O)NC(C(=O)OCc2cn3cc(Cl)ccc3n2)C(C)C)cc1 (stereo not given)	5.17 µM (active)	6.32%	–
CC(C)c1ccc(OCC(=O)NC(C)c2ccccc2)cc1 (stereo not given)	inactive	-6.3%	–
CCOCc1c(C(=O)Nc2ccc(OC)nc2)oc2ccccc12	inactive	-13.5%	–
COc1ccc(CCN(C)C(=O)C(CCSC)NC(=O)c2ccco2)cc1OC (stereo not given)	2.31 µM (active)	-10.8%	–
CCOC(=O)C1=C(CN2CCN(C(=O)c3ccco3)CC2)NC(=O)NC1c1ccc(F)cc1 (stereo not given)	inactive	-24.3%	–
O=C(COC(=O)c1cc2ccccc2o1)c1ccccc1	inactive	-6.43%	–
CC(C)(C)OC(=O)NCCCCCO	inactive	-1.04%	–
Cc1ccc(-n2c(C)cc(C(=O)CN3CCOCC3)c2C)cc1C	inactive	-2.77%	–
CC(C)c1ccc(CNCCCSc2ncccn2)cc1	inactive	-5.03%	–
Cc1ccc(CNC(=O)C(N=C2NS(=O)(=O)c3ccccc32)C(C)C)cc1 (stereo not given)	inactive	10.7%	–

SMILES	Potency	cell number change	lipid storage change, negative = inhibition
O=C(Nc1ccccc1NC(=O)c1ccco1)c1ccco1	inactive	-11%	–
CCN1C(=O)[C@@H]2[C@@H](c3ccc(-c4ccc5c(c4)OCO5)c(OC)c3)N3CCCC[C@@]3(C(=O)OC)[C@@H]2C1=O	inactive	–	–
COc1ccc(-c2nnn(CC(=O)N3CCN(c4ccc(F)cc4)CC3)n2)cc1	inactive	0.734%	–
COc1ccccc1/C=C/C(C)=O	inactive	3.8%	–
CCOc1ccc(CNC2CCCCCCC2)cc1OC	inactive	-6.56%	–
COc1ccc2c3n(nc2c1)CCN=C3c1ccc(Cl)cc1	inactive	28.7%	–
O=C(Nc1ccc(N2CCOCC2)cc1)c1ccc([N+](=O)[O-])o1	inactive	-16.7%	–
COc1ccc(/C=N/n2cnc3c(sc(=S)n3-c3ccccc3)c2=O)cc1	inactive	19.1%	–
Cc1ccccc1CCNC(=O)C1CCCN(c2cnccn2)C1 (stereo not given)	inactive	-4.78%	–
COc1cccc(-c2nc(=S)c3c(o2)CCCC3)c1	inactive	9.57%	–
CC(C)(C)NC(=O)C1CCC(CNS(=O)(=O)c2cccc3nsnc23)CC1 (stereo not given)	18.4 µM (active)	–	–
CN(CC(=O)Nc1ccccc1F)S(=O)(=O)c1ccc2c(c1)n(C)c(=O)c(=O)n2C	inactive	1.35%	–
CCOc1ccc(CO/N=C/c2c(C)[nH]c(=O)[nH]c2=O)cc1	inactive	3.8%	–
CCN(c1ccc(NC(=O)COC(=O)c2ccc(C)c(S(=O)(=O)N3CCOCC3)c2)cc1)C(C)C	23.1 µM (active)	-6.95%	–
CCc1ccc2oc(=O)cc(CN3CCN(Cc4ccccc4)CC3)c2c1	inactive	4.49%	–
COc1ccc(-c2c(=O)n(OCc3nc4ccccc4[nH]3)c3ccccc3[n+]2[O-])cc1	inactive	2.91%	–
COc1cc(/C=C2\SC(=S)N(CC(=O)Nc3ccc(O)cc3)C2=O)cc(OC)c1OC	inactive	19.7%	–
Cc1ccc(NC(=O)Cn2nc(-c3ccccc3)nc2-c2ccccc2)c(C)c1	inactive	-8.2%	–
CSCCC(NC(=O)c1ccc(Cl)cc1Cl)C(=O)N(C)Cc1nc2ccccc2c(=O)[nH]1 (stereo not given)	–	–	1.6% [at 0.0737 µM] (inactive)
Cc1ccc(NC(=O)COC(=O)C2CCC(=O)N2)c(S(=O)(=O)N2CCOCC2)c1 (stereo not given)	3.66 µM (active)	2.3%	–
O=C1c2ccccc2C(=O)c2c1cccc2N1CCN(Cc2ccccc2)CC1	18.4 µM (active)	–	–
Cc1ccn(CC(=O)N2CCCC(N3CCN(Cc4ccc5c(c4)OCO5)CC3)C2)n1 (stereo not given)	inactive	8.09%	–
O=C(c1ccccc1)N(Cc1ccc(F)cc1)Cc1nc2ccccc2c(=O)[nH]1	inactive	-10.1%	–
Cc1ccc(NS(=O)(=O)c2ccc3c(c2)N(C)CCO3)cc1	inactive	5.66%	–

SMILES	Potency	cell number change	lipid storage change, negative = inhibition
Cc1nnc2n(c1=O)C(CS(=O)(=O)c1ccc3ccccc3c1)CS2 (stereo not given)	inactive	2.91%	–
CCCCCCCNC(=O)C1(CC2CC(c3cccc(Br)c3)=NO2)CCN(C(=O)c2cc(OCC)c(OCC)c(OCC)c2)CC1 (stereo not given)	inactive	-10.9%	–
Cc1ccc(CN2CCN(Cc3c[nH]c4ccccc34)CC2CCO)o1 (stereo not given)	inactive	12.4%	–
Cc1cc(C)n(-c2nnc(C)n2/N=C/c2ccccc2F)n1	inactive	19.1%	–
Cc1[nH]n(-c2ccccc2)c(=O)c1C(=O)c1ccc([N+](=O)[O-])cc1	inactive	5.62%	–
CCOC(=O)c1cc(C)sc1NC(=O)CN1CCN(C(=O)c2ccco2)CC1	inactive	16.2%	–
Cc1cc(NC(=O)Cn2nc3c(cc2=O)CCCC3)ccc1Br	inactive	19.1%	–
CCc1ccc(-c2cc(C)no2)cc1S(=O)(=O)N1CC(=O)Nc2ccccc21	4.11 µM (active)	-17.1%	–
COc1ccc(C2C(C(=O)NCc3ccccn3)c3ccccc3C(=O)N2C)cc1OC (stereo not given)	inactive	–	–
COC(=O)[C@@H]1C[C@@]2(O)[C@@H](O)[C@@H](O)[C@@H](O)C[C@H]2N1CC(c1ccccc1)c1ccccc1	inactive	–	–
CC(=O)NC(c1cccs1)c1cc(F)c2cccnc2c1O (stereo not given)	8.4% and -17.4%	–	–
CC(NC(=O)c1ccncc1)C(c1cccs1)N1CCOCC1 (stereo not given)	inactive	1.4%	–
O=C(NCCCN1CCOCC1)C1(c2ccccc2)CCCC1	inactive	-15.4%	–
COc1ccc(C(=O)N/N=C(\C)CC(=O)Nc2ccc3c(c2)OCCO3)c(OC)c1	inactive	14.3%	–
COc1cc(S(=O)(=O)N(Cc2cccnc2)Cc2cccc(OC)c2OC)ccc1-n1cnnn1	inactive	-1.62%	–
CCC(C)(C)NC(=O)C(c1ccccc1Cl)N(C(=O)CCC(=O)Nc1cc(C)on1)C1CC1 (stereo not given)	inactive	10.4%	–
CCOC(=O)c1c(-c2ccc(C)cc2)csc1NC(=O)C1CCCO1 (stereo not given)	6.51 µM (active)	11.7%	–
CCOc1ccc(S(=O)(=O)NCC2CCCO2)cc1NC(=O)c1ccccc1F (stereo not given)	inactive	23.9%	–
O=S(=O)(NCc1ccccc1)c1ccc(Cl)cc1	inactive	-16.1%	–
O=C(Nc1ccc(S(=O)(=O)N2CCCCCC2)cc1)c1ccco1	inactive	–	–
O=C(NCCCO)c1ccc2[nH]c3ccccc3c2c1	inactive	-15.6%	–
O=C(Nc1ccc(Cl)cc1)Nc1ccon1	inactive	28.2%	–
Cc1csc(NC(=O)c2cccc(Cn3nc(C)c(Br)c3C)c2)n1	inactive	-7.75%	–
